Most compounds without a hit are left out; they make up all but 5.2% or so of the library.
PostGolgi ctrl = yeast control strain growth, post-Golgi counter-screen. efflux-deficient yeast background strain, growth absorbance A615, 16 h. inhibition, % at 10 µM. 98,000 tested, 5% active. AID 738
EphB4 antag = blocks human EphB4 binding to ephrin-B2 | inhibition, % at 7 µM | AID 720 | EphB4 LBD / TNYL-RAW-Alexa532 peptide, fluorescence polarization | P54760 | 97,000 tested, 0.15% active;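 active means inhibition above the screen-wide mean inhibition plus 3 SD, cut at about 15% in these data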;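 further: 0% = DMSO wells and 100% = excess unlabeled TNYL-RAW peptide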
Target sequence (P54760 whole entry, looked up, the tested form may be a part): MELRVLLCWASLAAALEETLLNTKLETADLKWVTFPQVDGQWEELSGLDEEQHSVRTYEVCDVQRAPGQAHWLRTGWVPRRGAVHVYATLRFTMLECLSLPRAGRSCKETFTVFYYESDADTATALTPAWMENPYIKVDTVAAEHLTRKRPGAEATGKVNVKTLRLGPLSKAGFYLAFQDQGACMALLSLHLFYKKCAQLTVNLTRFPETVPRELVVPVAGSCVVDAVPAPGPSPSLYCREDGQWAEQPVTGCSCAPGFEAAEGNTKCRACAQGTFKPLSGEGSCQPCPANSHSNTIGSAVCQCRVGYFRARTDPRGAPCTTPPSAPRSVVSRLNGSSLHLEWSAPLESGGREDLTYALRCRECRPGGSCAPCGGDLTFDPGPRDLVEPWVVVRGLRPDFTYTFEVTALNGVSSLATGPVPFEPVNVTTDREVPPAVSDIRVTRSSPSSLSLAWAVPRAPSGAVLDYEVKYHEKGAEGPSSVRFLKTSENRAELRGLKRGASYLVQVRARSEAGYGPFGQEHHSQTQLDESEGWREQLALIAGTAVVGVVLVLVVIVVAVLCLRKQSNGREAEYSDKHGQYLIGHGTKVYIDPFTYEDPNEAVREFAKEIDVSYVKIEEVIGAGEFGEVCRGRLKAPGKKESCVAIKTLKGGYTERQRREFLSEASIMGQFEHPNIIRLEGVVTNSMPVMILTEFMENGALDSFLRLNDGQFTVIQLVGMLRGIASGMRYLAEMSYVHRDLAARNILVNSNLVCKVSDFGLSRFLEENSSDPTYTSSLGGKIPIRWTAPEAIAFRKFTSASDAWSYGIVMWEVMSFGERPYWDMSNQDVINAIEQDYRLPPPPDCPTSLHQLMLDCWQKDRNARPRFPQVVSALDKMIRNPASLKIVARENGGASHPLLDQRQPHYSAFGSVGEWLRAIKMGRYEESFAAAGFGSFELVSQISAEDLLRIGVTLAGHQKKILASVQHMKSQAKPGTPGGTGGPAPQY
PostGolgi yeast = growth inhibition of a yeast mutant, post-Golgi transport screen. post-Golgi transport phenotypic cell assay. inhibition, % at 10 µM. 98,000 tested, 0.9% active. AID 739;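 further: yeast cells grown in 1536-well plates; yeast grown about 18 h at 30C before absorbance read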
Candida biofilm = kills Candida albicans biofilms. 85,000 tested, 0.14% active. inhibition, % at 6 µM. C. albicans biofilm + clotrimazole, Alamar Blue. AID 834;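 active means inhibition above 20%; inactive means inhibition below 20%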;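 further: preformed 24 hr biofilms exposed to compound for 48 hr; 0% = biofilm without compound and 100% = blank killed by clotrimazole plus chlorhexidine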
Numbers without * were called inactive; · = no result shown; [ ] = remark or other dose. Unless noted, no stated cut-off is given here; in the data, active means inhibition above about 30%; inactive means the rest.

SMILES	PostGolgi ctrl	EphB4 antag	PostGolgi yeast	Candida biofilm
CCNc1ccc2noc3c2c1C(=O)c1ccccc1-3	·	95.4*[fluorescence artefact?]	·	4.2
CCCCC(c1nnnn1CC1CCCO1)N1CCN(c2nc3ccccc3s2)CC1 (stereo not drawn)	8.2	-1.6	-9.9	1.9
CCc1ccccc1NS(=O)(=O)c1ccc2[nH]cc(C(=O)NCC3CCCO3)c(=O)c2c1 (stereo not drawn)	41.5*	0.8	0.6	3.2
O=C(Cc1ccc(Cl)cc1)Nc1ccc(-c2nnc(-c3ccco3)o2)cc1	8.8	-7.9	30.7*	4.6
Cc1ccc(SC(C)C(=O)Nc2ccncc2)cc1 (stereo not drawn)	89.7*	2.0	102.3*	4.3
O=S(=O)(c1ccc(Cl)cc1)N1CCCC1c1nc(-c2cccc(Cl)c2)no1 (stereo not drawn)	33.3*	3.4	0.8	·
O=C1CC(SC(=NCc2ccc3c(c2)OCO3)Nc2ccccc2)C(=O)N1c1ccccc1 (stereo not drawn)	41.2*	0.4	3.8	-5.2
O=C1c2ccccc2-c2onc3ccc(NCc4ccco4)c1c23	34.4*	·	-5.3	1.3
CCOC(=O)c1ccc(NC(=S)NNC(=O)C2(C)CC2(Cl)Cl)cc1 (stereo not drawn)	·	1.7	·	·
Cc1cc(OCC(=O)N2CCc3ccccc3C2)c2c(-c3ccccc3)cc(=O)oc2c1	50.6*	1.3	4.8	-1.3
O=C(c1cc(-c2ccc(Cl)cc2)n(-c2cc(Cl)ccc2Cl)n1)N1CCOCC1	42.6*	1.8	5.0	·
Cc1ccc(C)c(Cc2c(C)nc3c(C(=O)NCc4ccc5c(c4)OCO5)cnn3c2C)c1	56.5*	2.4	4.5	4.5
O=S(=O)(CCSc1nc2ccccc2o1)c1nc2ccccc2s1	60.9*	-3.1	3.5	6.0
CC(=C/c1ccccc1)/C=N/n1c(-c2ccco2)n[nH]c1=S	33.4*	3.8	8.6	·
Cc1ccc(-n2ncc3c(NCc4ccc5c(c4)OCO5)ncnc32)c(C)c1	38.0*	-8.3	4.1	4.9
O=C1CCCc2c1cc(-c1ccccc1)n2-c1ccccc1	51.4*	5.2	-4.7	·
CCOc1ccc2nc(NCCCNS(=O)(=O)c3ccccc3)c(C#N)cc2c1	23.7	-3.1	5.4	7.4
Cc1nc2sc(C(c3ccc(Cl)cc3)N3CCN(c4ccccc4F)CC3)c(O)n2n1 (stereo not drawn)	32.2*	3.6	1.9	·
COc1ccc(C2C(=O)N(CCc3ccccc3)CC(=O)N2C2CCCCC2)cc1 (stereo not drawn)	19.6	-6.4	-5.5	4.8
CC(C)On1c(SC(C)C)nc2ccccc2c1=O	8.2	2.3	4.1	5.1
CCn1c(SCC(=O)Nc2nc(-c3ccc(C)cc3)cs2)nnc1-c1ccccc1O	75.9*	-5.2	69.3*	4.9
Cc1ccc(OCC(=O)N2CCN(c3nnc(-c4ccc(C)cc4)c4ccccc34)CC2)cc1	71.3*	-2.7	-2.1	5.4
O=C1C2CC=CCC2C(=O)N1c1n[nH]c(-c2ccccc2)n1 (stereo not drawn)	-3.4	-2.5	9.3	-4.1
C(=N\N1CCN(Cc2cccc3ccccc23)CC1)/c1cccnc1	8.9	1.3	-4.5	·
COc1ccc(OCCSc2nc3ccccc3n2CC(=O)O)cc1	1.9	2.6	14.2	0.8
SMILES	PostGolgi ctrl	EphB4 antag	PostGolgi yeast	Candida biofilm
O=C(CCNS(=O)(=O)c1cccc2nsnc12)NC1CCCc2ccccc21 (stereo not drawn)	7.5	·	14.5	3.4
Brc1ccc(-c2nnc3n2C2(CCCC2)Cc2ccccc2-3)o1	·	-2.9	·	-5.7
CCOc1ccc(NS(=O)(=O)c2ccc3[nH]cc(C(=O)NCC4CCCO4)c(=O)c3c2)cc1 (stereo not drawn)	0.6	4.9	3.1	4.1
O=C(NS(=O)(=O)c1ccc2c(c1)OCCO2)c1ccccc1	26.9	4.5	-2.8	1.2
CCN=C(N/N=C/c1ccc([N+](=O)[O-])cc1)SC	-1.2	-0.9	-4.2	·
COC(=O)C(=Cc1ccc(OCc2ccc([N+](=O)[O-])cc2)c(OC)c1)C(=O)OC	11.9	-1.1	-4.6	·
N#CC(c1nc2ccccc2nc1N1CCCC1)S(=O)(=O)c1cccs1 (stereo not drawn)	6.4	-3.0	3.1	4.7
Cc1ccc(Cn2ccc(NC(=O)c3cc(CC(C)C)on3)n2)cc1	10.8	·	-4.4	1.5
CCOc1ccc(C(=O)Nc2ccccc2N2CCOCC2)cc1	33.0*	11.1	-5.2	4.8
CCOc1ccc2oc(-c3ccccc3)c(C(=O)N3CCN(CCO)CC3)c2c1	2.0	1.0	-6.3	7.4
CCOC(=O)C(=Cc1ccc(OCc2ccc([N+](=O)[O-])cc2)c(OC)c1)C(=O)OCC	43.2*	-8.8	-3.8	·
CCOC(=O)C1=NN(c2cccc(Cl)c2)C2=NC(C)=C(C(=O)OC)C(c3cccs3)N12 (stereo not drawn)	·	-11.5	·	7.4
O=C(CSc1nn(-c2ccccc2)c(=S)s1)NC(=O)NCc1ccco1	-0.9	0.6	-1.5	7.5
CCCCOC(=O)CSc1nnc(-c2cc(OC)c(OC)c(OC)c2)o1	32.1*	2.2	-2.3	6.9
COc1ccc(Cn2nnnc2C(c2cc3ccc(OC)cc3[nH]c2=O)N2CCC(C)CC2)cc1 (stereo not drawn)	-5.2	16.4*	13.2	-3.3
CCOC(=O)Cc1c(C)nc2c(-c3cccc(Br)c3)c[nH]n2c1=O	22.9	·	10.5	8.0
COC(=O)c1ccccc1NC(=O)C1CCN(C(=O)c2cc(OC)c(OC)c(OC)c2)CC1	7.6	-8.2	11.4	·
O/N=C1/CCc2nonc2/C1=N/O	2.4	10.1	-8.5	4.4
CC(C)C(NS(=O)(=O)c1cccs1)C(=O)N1CCc2ccccc2C1 (stereo not drawn)	1.9	-7.0	4.5	10.3
Cc1ccc(C)n1-c1ccc(-c2nnc3n2CCCCC3)s1	-3.2	3.6	1.3	8.3
CC(C)C(=O)Nc1cccc(C(=O)Nc2nnc(C(C)(C)C)s2)c1	5.6	3.2	6.3	2.9
O=C(C#Cc1cccc([N+](=O)[O-])c1)c1ccccc1	64.1*	4.4	91.3*	6.4
CN1CCc2c(C#N)c(N3CCCCC3)nc(NCc3ccccc3)c2C1	47.8*	6.8	26.5	2.9
CCc1ccc(N(CC(=O)Nc2ccc(OC)cc2OC)S(C)(=O)=O)cc1	5.2	·	6.2	8.2
O=C(O)c1ccc(N2CCCCC2)cc1	-6.8	·	31.0*	7.6
SMILES	PostGolgi ctrl	EphB4 antag	PostGolgi yeast	Candida biofilm
N#Cc1ccc(C(=O)Nc2ccc(N3CCN(C(=O)c4ccco4)CC3)cc2)c(F)c1	-5.5	-2.5	1.7	6.0
CN(C)CCNC(=O)CN1C(=O)COc2ccc(C(C)(C)C)cc21	-1.0	2.6	-1.2	3.3
Cc1ccccc1N(C(=O)c1cccs1)c1nc2ccccc2s1	35.1*	2.4	1.1	·
O=C(c1cccc(-c2nnc(-c3ccccc3)o2)c1)N1CCCCCC1	15.4	11.5	7.9	-0.1
CCCn1nnc(NC(=O)c2ccc(-c3ccccc3)cc2)n1	5.6	3.2	-0.8	10.9
O=C1CCCC2=C1C(c1ccc(Cl)cc1)C1C(=O)c3ccccc3C1=N2 (stereo not drawn)	42.9*	1.4	9.9	·
COc1ccc(OC)c2[nH]c(=O)c(CCNC(=O)C3CCCCC3)cc12	6.3	2.4	12.7	7.2
CCCCN(CCCC)C(=O)CSc1nnc(-c2cc(OC)c(OC)c(OC)c2)o1	8.2	·	-7.0	5.2
O=C(CSc1cn(CCNC(=O)c2ccc3ccccc3c2)c2ccccc12)NCc1ccco1	6.8	-2.2	-9.4	8.1
